These results are taken from PubChem BioAssay (NCATS).

Values joined by “and” are separate entries in the source; they are usually repeats but may differ in a detail not shown here. Equal entries are not always repeated. Records with an inconclusive call do not appear. Active and inactive are the calls of the source. The call rests on the fitted dose curve; in most records, active means well fitted inhibition curve with a large enough effect; inconclusive means small, poorly fitted or top-dose-only effect; inactive means flat fitted curve, though single readings scatter.
On the % scale 0 is the no-effect control and ±100 the full control effect; potency means the concentration at half of the fitted maximal effect.

The test system of the assay is KB-3-1. Kind of assay: Cytotoxic Profiling of Annotated Libraries Using Quantitative High-Throughput Screening (AID 1296008). Further: nearly all actives have a fitted effect of over 60% in size. As to conditions: Five cell lines viability, CellTiter-Glo ATP luminescence, 48-72 h; max response: stronger effect = lower value. A digest of the protocol: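 Compounds were pin-transferred onto cells and incubated 48 or 72 hr at 37 degree Celsius, 95% humidity. CellTiter-Glo was added, plates sat 10 min at room temperature, then ATP-coupled luminescence was imaged as the viability read-out.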
As for `CCC(=O)Oc1ccc2c(c1)CC[C@@H]1[C@@H]2CC[C@]2(C)[C@@H](OC(=O)CC)CC[C@@H]12`, the max response is -26.3% (inactive).

Turning to `COC(=O)C[C@](O)(CCCC(C)(C)O)C(=O)O[C@@H]1C(OC)=CC23CCCN2CCc2cc4c(cc2[C@H]13)OCO4` (stereo partly drawn), the Potency was 58 nM (active). On to `CCN1CCCC1CNC(=O)c1cc(S(=O)(=O)CC)ccc1OC` (stereo not drawn), for which the max response was -13.4% (inactive) and -13.1% (inactive). With `C=Cc1ccccc1`, the max response was -0.236% (inactive). On the same count and under the same terms, with `CC(=O)[C@@]1(O)CC[C@H]2[C@@H]3C=C(Cl)C4=CC(=O)CC[C@]4(C)[C@H]3CC[C@@]21C` the figure was -17.5% (inactive); with `CS(=O)(=O)OCCCNCCCOS(C)(=O)=O`, -5.57% (inactive); with `CCOC(=O)Cc1cccc(-c2cc(CCCCCCc3ccc(O[C@H]4O[C@H](COC(C)=O)[C@@H](OC(C)=O)[C@H](OC(C)=O)[C@@H]4OC(C)=O)c(-c4cccc(CC(=O)OCC)c4)c3)ccc2O[C@H]2O[C@H](COC(C)=O)[C@@H](OC(C)=O)[C@H](OC(C)=O)[C@@H]2OC(C)=O)c1`, -10.9% (inactive).

`NCCC[C@H](N)C(=O)O`: the max response is -6.2% (inactive).
